Laboratory results from PubChem BioAssay AID488815 (Broad Institute, 2010).
Results with a measured potency or affinity are listed apart. Results filed as inconclusive are left out. Active and inactive are the calls of the source. How the calls were made is not given here.

target: CAAX prenyl protease 1 (Saccharomyces cerevisiae (strain ATCC 204508 / S288c)) (UniProt P47154); assay: Ste24 protease inhibitors, dose response, biochemical, S. cerevisiae, plate reader, cherry-pick (AID 488815); conditions: yeast Ste24 protease activity; series mostly up to 10 µM
Sequence (P47154 whole entry, looked up): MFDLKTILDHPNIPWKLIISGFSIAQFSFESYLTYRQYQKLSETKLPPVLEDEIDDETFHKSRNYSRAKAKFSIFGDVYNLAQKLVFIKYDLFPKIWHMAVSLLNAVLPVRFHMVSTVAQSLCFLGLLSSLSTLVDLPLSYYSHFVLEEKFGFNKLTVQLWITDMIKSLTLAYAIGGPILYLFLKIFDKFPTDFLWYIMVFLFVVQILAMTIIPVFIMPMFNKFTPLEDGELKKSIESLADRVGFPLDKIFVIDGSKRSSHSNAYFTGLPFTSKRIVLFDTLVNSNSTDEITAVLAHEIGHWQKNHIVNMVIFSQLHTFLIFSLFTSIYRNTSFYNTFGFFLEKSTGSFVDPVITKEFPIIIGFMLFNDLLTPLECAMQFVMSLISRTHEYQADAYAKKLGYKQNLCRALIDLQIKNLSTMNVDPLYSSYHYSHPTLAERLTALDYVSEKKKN

outcome, inactive:
Cc1cc(Cl)c2oc(C(=O)N3CCN(C(=O)c4ccco4)CC3)c(C)c2c1
CC1(C)CC2CC(C)(CN2S(=O)(=O)c2ccc(N)cc2)C1 (stereo not given)
COc1ccc(OCC(=O)NS(=O)(=O)c2ccc(Cl)cc2)cc1
CN(C(=O)COC(=O)c1cn(-c2ccccc2)nc1-c1ccccc1)C1CCS(=O)(=O)C1 (stereo not given)
O=C1CCN(Cc2ccccc2)CCN1[C@H](CSc1ccccc1)Cc1ccccc1
COc1cccc(/C=N/NC(=O)c2nnn(-c3nonc3N)c2C(C)C)c1OCc1ccc(F)cc1
CC1=C(C(=O)OCc2ccccc2)C(c2ccc(-c3ccccc3)cc2)NC(=O)N1CCCC(=O)O (stereo not given)
O=C(O)CCCC[C@@H]1SC[C@@H]2NC(=O)N[C@@H]21
Cc1cc(C(=O)N/N=C/c2c3ccccc3cc3ccccc23)n[nH]1
NC(=O)c1nsc(C(=O)N(c2ccccc2F)C(C(=O)NCc2ccccc2)c2ccc(O)cc2)c1N (stereo not given)
COc1ccc(C(=O)/C=C/c2ccc(OC)cc2OC)c(O)c1
CC1=NN(c2ccccc2)C(=O)/C1=C\c1ccc(Br)s1
COc1ccc(-c2nc3ncccc3o2)cc1NC(=O)c1ccco1
COc1cc2ccccc2cc1C(=O)N(CCN(C)C)c1nc2ccc(C)cc2s1
C/C(Cl)=C\Cn1c(O)c(N=NC(N)=S)c2cc(Br)ccc21
COC(C/C=C/[C@@H](O)[C@H](C)OCc1ccccc1)OC
COc1ccc(C)cc1NC(=O)CCC(=O)Nc1ccc2nc(N3CCN(C)CC3)cc(C)c2c1
CC1CCN(C(=O)c2cc3nc(-c4ccccc4)cc(-c4ccccc4)n3n2)CC1
O=C(O)CCC(=O)c1ccc(-c2ccccc2)cc1
O=C(Nc1ccc2c(c1)CCC2)c1ccccc1Br
NC(=NCCCCCCN=C(N)/N=C(\N)Nc1ccc(Cl)cc1)/N=C(\N)Nc1ccc(Cl)cc1
C/C(CC1(O)C(=O)Nc2ccccc21)=N\O (stereo not given)
Nc1nonc1-n1nnc(C(=O)N/N=C/c2ccoc2)c1CSc1ccccc1
COC(C[C@H](O)C[C@H](O)[C@@H](C)OCc1ccccc1)OC
CCO[C@@H]1OC(C(=O)N2CCN(Cc3ccccc3)CC2)=C[C@H](c2ccccc2)[C@H]1CCCO
CCn1cc(/C=C(\NC(=O)c2ccccc2F)C(=O)N2CCOCC2)c2ccccc21
Cc1ccc(S(=O)(=O)c2cn(C)c3cc(N4CCOCC4)c(F)cc3c2=O)cc1
O=S(=O)(c1ccccc1)c1nc(-c2ccco2)oc1N1CCCCC1
O=C(O)CCc1nc2cc(C(F)(F)F)ccc2n(Cc2ccccc2)c1=O
Cc1cccc(N2C(=O)c3cccc4c(N5CCCCC5)c([N+](=O)[O-])cc(c34)C2=O)c1C
CCCC(=O)N1CCN(c2ccc(NC(=O)c3cc4ccccc4o3)cc2Cl)CC1
CC(=O)c1c(C)oc2ccc(NS(=O)(=O)c3ccc(C(=O)O)cc3)cc12
CC(=O)N1c2ccc([N+](=O)[O-])cc2NC(=O)CC1C (stereo not given)
Cc1nc(SC(C(=O)c2ccccc2)c2ccccc2)nc2ccccc12 (stereo not given)
Cc1cc(C)n(Cc2ccc(NC(=O)c3ccc(COc4ccccc4Br)cc3)cc2)n1
CCN(C(=O)COC(=O)c1cc(-c2cccs2)nc2ccccc12)C1CCS(=O)(=O)C1 (stereo not given)
COc1cccc(C(=O)Nc2nnc(SCC(=O)NC3CCCC3)s2)c1
N/C(Cc1ccc([N+](=O)[O-])cc1)=N\OC(=O)c1ccc2ccccc2c1
O=C1C(Cc2c[nH]c3ccccc23)NC(=S)N1Cc1ccccc1 (stereo not given)
NS(=O)(=O)c1ccc(NC(=O)/C=C/c2cn(-c3ccccc3)nc2-c2cccc(Cl)c2)cc1
